# From PubChem
# Hits are enriched below; roughly 3.2% of the tested compounds scored in any of these assays.
# INS-1E GSIS act = GLuc luminescence reporter in INS-1E cells, primary screen for activators of glucose-dependent secretion of insulin; 370,000 tested, 0.61% active; INS-1E GLuc reporter insulin secretion, 2-3 h; AID 743287; activation, % at 16.6 µM;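 active means lowest replicate activation of at least 40%, so every replicate reaches that level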;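 further: 0% = median of neutral control wells and 100% = median of IBMX positive control wells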
# rRNA inh HTS = inhibits bacterial ribosomal RNA function over humanized ribosomes; 350,000 tested, 1.6% active; GFP signal change (wild-type ribosome), % (no concentration beside the values); E. coli WT GFP vs humanized-ribosome RFP mutants, fluorescence, 24 h; stronger effect = lower value; DMSO median 0, no signal -100; AID 720706;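 active means significant combined selectivity score with lowered wild-type GFP, culture density cut under 30%, mutant RFP and density less affected; inactive means any of these conditions unmet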
# PGC1a acetyl inh = lowers PGC1a acetylation signal in U2OS cells; AlphaScreen anti-acetyl-lysine; with virally co-expressed GCN5 acetyltransferase; inhibition, % at 15.6 µM; 350,000 tested, 0.17% active; AID 651687;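 active means every replicate shows inhibition of at least 40%; inconclusive means mean inhibition at least 40% but some replicate below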;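 further: 0% = neutral control wells and 100% = positive control wells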
# CaV13 FRET inh = Disruptors of the CACNA1D IQ motif to Ca2+-dependent inactivation inhibitor domain association, primary screening, Förster resonance energy transfer in intact living …. HEK cells, CFP/YFP FRET ICDI-IQ, plate reader, 10 min; percent FRET-ratio fall versus neutral wells. inhibition, % at 12.3 µM. 340,000 tested, 0.098% active. AID 743397;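 active means mean replicate inhibition of at least 30% and at least 1% of replicates passing that level; inconclusive means only one of the two criteria is met; inactive means neither criterion is met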;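 further: 0% = median of the neutral control wells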
# ERAP1 HTS inh = inhibitors of human ERAP1 aminopeptidase. recombinant ERAP1, Leu-AMC fluorescence, 60 min. inhibition, % at 10.7 µM. 340,000 tested, 0.15% active. AID 652197;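 active means mean replicate inhibition of at least 30%, or all replicates individually reaching that 30% level; inactive means mean below 30% and not every replicate reaching it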;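 further: 0% = neutral control wells and 100% = L-leucinethiol positive control wells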
# DENV2 CPE rescue = inhibitors of DENV2 cytopathic effect; DENV2-infected cells, cytopathic effect rescue, plate reader; CPE inhibition, % at 9.99 µM; 350,000 tested, 1.7% active; AID 651640; in the data active means CPE inhibition above about 20%, passing the limit was not always enough; inconclusive means no clear call, values can overlap the other calls; tested in BHK-21 cells;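 further: 0% = median of neutral control wells and 100% = median of positive control wells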
# * marks the source's active call; other numbers are inactive results; ? = inconclusive; . = no result shown; + = active, no number.
SMILES,INS-1E GSIS act,rRNA inh HTS,PGC1a acetyl inh,CaV13 FRET inh,ERAP1 HTS inh,DENV2 CPE rescue
C[C@@H]1CN([C@@H](C)CO)C(=O)c2cc(NC(=O)Nc3ccc4c(c3)OCO4)ccc2O[C@H]1CN(C)Cc1ccc(Oc2ccccc2)cc1,-2,1,-5,.,1,?
O=C(NCc1cccc(C(F)(F)F)c1)C1CC(c2ccccc2[N+](=O)[O-])=NO1 (stereo not drawn),-38,-33*,5,-11,-4,10
O=Cc1ccc(N2N=C(c3ccccc3)CC2c2ccccc2)cc1 (stereo not drawn),-12,9,.,-53,-3,5
COc1ccc(C(=O)O)cc1S(=O)(=O)N(CCc1ccccc1)Cc1ccccc1,-31,-36*,14,-7,-2,1
O=C(c1cccc(F)c1)N1CCCCN2[C@H](C1)[C@H](c1ccc(-c3cccnc3)cc1)[C@@H]2CO,15,-2,-6,.,2,6
CNC(=S)NC1CC2CCCC(C1)N2Cc1ccc(C)cc1 (stereo not drawn),27,11,.,-21,1,12
O=C(C[C@@H]1CC[C@H]2[C@@H](COC[C@@H](O)CN2C(=O)c2ccncc2)O1)NCc1ccc(-c2ccccc2)cc1,2,0,8,.,-4,+
CCC(=O)N1CC2(C1)CN(Cc1ccc3c(c1)OCO3)[C@H](CO)c1c2c2ccc(OC)cc2n1C,-15,-2,-10,.,2,2
N#C[C@@H]1[C@@H](c2ccc(-c3cncnc3)cc2)[C@H](CO)N1C(=O)C1CCCC1,15,2,12,.,1,23*
CCN(CCO)c1ccc(N=Nc2cc(C)[nH]n2)cc1,-12,-21*,.,-5,0,-1
Cc1cccc(OCC(=O)NNC(=O)C2CCCCC2C(=O)O)c1 (stereo not drawn),-30,14,3,-2,-2,22*
COc1ccc2c3c([nH]c2c1)[C@H](CO)N(C(=O)c1cccc(F)c1)CC31CN(S(=O)(=O)c2cccs2)C1,-8,-8,-9,.,.,?
C[C@H](CO)N1C[C@H](C)[C@@H](CN(C)S(C)(=O)=O)Oc2ccc(NC(=O)NC3CCCCC3)cc2CC1=O,-5,-1,2,.,-2,7
O=C1C(Cc2ccccc2)Nc2ncnc(N3CCN(c4ccccc4)CC3)c2N1Cc1ccccc1 (stereo not drawn),-6,11,3,-9,-4,4
O=C(O)c1cc(NN=C2c3ccccc3-c3ccccc32)ccc1Cl,-10,-48,-2,-3,31*,5
N#C[C@@H]1[C@H](c2ccccc2-c2ccccc2)[C@@H](CO)N1C(=O)NC1CCCCC1,-29,-3,-1,.,-3,45*
CC(C)NC(=O)Nc1ccc2c(c1)CC(=O)N([C@@H](C)CO)C[C@@H](C)[C@@H](CN(C)S(C)(=O)=O)O2,11,4,-4,.,1,-1
O=C(C[C@@H]1C[C@@H]2c3cc(NC(=O)NC4CCCC4)ccc3O[C@@H]2[C@H](CO)O1)NCc1ccc(Oc2ccccc2)cc1,-1,5,-3,.,-2,19
O=C(/C=C/c1ccccc1)c1ccc(NC2=NCCCS2)cc1,17,-26*,21,-3,7,-2
Cc1oc2ccc(OCc3ccc(Cl)cc3)cc2c1C(=O)O,6,-21,7,-6,-1,3
Oc1cc2c(cc1O)C(c1ccccc1)CNCC2 (stereo not drawn),4,.,9,-4,1,52*
CC(=O)N(C)C[C@H]1Oc2ncc(-c3cccnc3)cc2C(=O)N([C@@H](C)CO)C[C@H]1C,9,6,12,.,-1,-2
Cc1ccc(S(=O)(=O)N/N=C\c2cn(CC(N)=O)c3ccccc23)cc1C,11,-23*,.,-6,-2,1
Cc1ccc(S(=O)(=O)N[C@@H]2CC[C@H](CC(=O)N3CCC(Cc4ccccc4)CC3)O[C@H]2CO)cc1,-35,-2,-11,.,2,-11
CO[C@@H]1CN(C)C(=O)c2cc(NC(=O)c3ccccc3)ccc2OC[C@H](C)N(C(=O)C2CC2)C[C@@H]1C,-7,-4,-8,.,-3,95*
SMILES,INS-1E GSIS act,rRNA inh HTS,PGC1a acetyl inh,CaV13 FRET inh,ERAP1 HTS inh,DENV2 CPE rescue
CCS(=O)(=O)N(C)C[C@@H]1N[C@H](CO)[C@@H]1c1ccc(C#CC2CCCC2)cc1,9,5,.,.,0,-2
Cc1noc(C)c1NC(=O)N(C)C[C@H]1Oc2ncc(C#CCN(C)C)cc2C(=O)N([C@H](C)CO)C[C@@H]1C,12,6,4,.,5,9
C[C@H]1CCCCO[C@H](CN(C)C(=O)Nc2cccc3ccccc23)[C@@H](C)CN([C@@H](C)CO)C(=O)c2cc(NS(=O)(=O)c3ccc(F)cc3)ccc2O1,9,0,-4,.,-5,26*
O=C(c1ccc(F)cc1)N1CC(=O)N2[C@H](C1)[C@H](c1ccc(C3=CCCC3)cc1)[C@@H]2CO,-8,-2,7,.,.,53*
Cc1ccc(C[n+]2cc(-c3ccc(Cl)cc3)n3c2CCC3)cc1,-47,-47*,-4,3,2,8
Cc1cn(CC(C)C)c(=O)n(-c2ccccc2)c1=O,51*,4,5,-8,1,2
Cc1ccc(S(=O)(=O)Nc2cccc3c2O[C@H](CN(C)Cc2ccc(C(=O)Nc4ccccc4N)cc2)[C@@H](C)CN([C@@H](C)CO)C3=O)cc1,10,0,1,.,2,4
O=C(Nc1ccc(CN2CCOCC2)cc1)c1ccc(F)cc1,7,5,54*,-10,-4,-2
C[C@H]1CN([C@@H](C)CO)C(=O)c2cc(NC(=O)Cn3cnnn3)ccc2O[C@H]1CN(C)CC1CC1,-27,-3,-14,.,-2,-6
CCC(=O)Nc1ccc2c(c1)C(=O)N(C)[C@@H]1CC[C@@H](CC(=O)NC3Cc4ccccc4C3)O[C@@H]1CO2,5,-1,-1,.,1,30*
CCN(c1ccccc1)S(=O)(=O)c1ccc(OC)c(NC(=O)Cc2ccc(F)cc2)c1,-16,-5,?,-3,0,7
COc1ccccc1NC(=O)CSc1ccc(-c2cccs2)nn1,1,-27*,.,-5,0,6
COC(=O)CN(c1cccc(C)c1)S(=O)(=O)c1ccccc1,46*,-3,-6,-6,4,6
Cc1cccc(C(=O)Nc2ccc(C(=O)/C=C/c3cccnc3)cc2)c1,34,.,54*,-19,.,.
COC(=O)c1c(C)[nH]c(C(=O)/C=C/c2ccc(C)cc2)c1C,-5,3,14,-4,-7,3
COc1ccc(C(=O)O)cc1S(=O)(=O)N(C)CCc1cccnc1,.,.,0,-5,.,.
